# Assay outcomes deposited in PubChem BioAssay by University of Kansas High Throughput Screening Laboratory.
# Only a selection was taken, and hits are over-represented in it overall.
# mHTT-CaM PPI inh – inhibitors of human mutant huntingtin-calmodulin interaction | hit rate 3.6% among 190,000 | inhibition, % at 15 µM | AlphaScreen His-mHTT/GST-CaM binding, luminescence | P42858;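 also: 0% = both proteins with DMSO and 100% = one protein alone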
# Pf apPOL inh – Pf-apPOL DNA polymerase inhibition; inhibition, % at 10 µM; Recombinant Pf-apPOL, molecular beacon fluorescence, 1.5 h; hit rate 0.25% among 210,000
# Active calls of the source: *; i = inactive; / = no result given. Rule as the data show it: active = inhibition above about 50%; inactive = the rest.
SMILES,mHTT-CaM PPI inh,Pf apPOL inh
COc1ccc(C2CC(O)(c3ccccc3)Oc3cc(C)c(Cl)c(C)c32)cc1 (stereo not drawn),89.3*,-2.7
COc1ccc(C=C2Oc3c(ccc4c3CN(c3ccc5c(c3)OCCO5)CO4)C2=O)cc1OC,2.9,2.6
O=C(Nc1nccs1)C1CC(=O)N(CCc2c[nH]c3ccc(Cl)cc23)C1 (stereo not drawn),63.2*,0.5
O=C(C1CCCO1)N1CCN(c2ccc(Nc3cccnc3)nn2)CC1 (stereo not drawn),-3.4,2.0
O=C(c1ccc(=O)[nH]n1)N1CCN(c2ccc(-c3ccccn3)nn2)CC1,100.0*,-2.0
O=S(=O)(Cc1nc(-c2ccc(Cl)cc2)no1)c1ccccc1,-23.0,-4.8
CSc1ccc(NC(=O)N2CCN(C3=CC4=NCC(C)N4C=N3)CC2)cc1 (stereo not drawn),6.8,-5.1
CC(C)(C)N=C1Nc2ncccc2NC12CCCN(C(=O)Cc1cccnc1)C2 (stereo not drawn),4.6,-3.4
COC(=O)c1ccc(C(=O)N(CCn2cccn2)c2nc3c(C)cc(C)cc3s2)cc1,100.1*,-3.6
COc1ccccc1C(NC(=O)C(C)C)c1cc(Cl)c2cccnc2c1O (stereo not drawn),48.0,-7.9
COc1ccc(Cl)cc1NC(=O)c1c(NCc2cccs2)sc2c1CCC2,26.0,-15.1
COc1ccc(/C(N)=N/OC(=O)c2ccc3c(c2)OCO3)cc1,i,3.3
O=[N+]([O-])c1ccc(Cl)c(Nc2nc3nonc3nc2Nc2cc([N+](=O)[O-])ccc2Cl)c1,98.3*,/
O=C1NC(=Nc2ccccc2Cl)S/C1=C/c1ccc([N+](=O)[O-])cc1,43.0,18.7
CC(=O)Nc1cc(C(=O)NC2CCCC2)c2ccc(C)nc2c1,100.3*,16.5
COc1ccc(C2CC(c3ccc(F)cc3)=NN2C(=O)CN2CCCCC2)cc1 (stereo not drawn),27.5,-4.2
NS(=O)(=O)c1ccc(NC(NC(=O)c2cccc(Cl)c2)C(Cl)(Cl)Cl)cc1 (stereo not drawn),10.0,-0.4
COc1cc(C=C2SC(=S)N(c3cccc(O)c3)C2=O)ccc1O,80.9*,-80.7
O=C(COc1ccccc1F)NCC1CCN(C(=O)c2cc3ccccc3o2)CC1,2.0,-15.1
CCS(=O)(=O)c1ccc(-c2nnc(NC(=O)c3c[nH]c4ccccc34)o2)cc1,12.6,-84.7
COc1ccc(-c2c(C)[nH]n3c(=O)cc(-c4ccc([N+](=O)[O-])cc4)nc23)cc1,53.2*,-3.0
Cn1ccc(-c2ccccc2)n1,-8.2,-3.9
COc1ccc(Nc2nc(-c3ccccn3)cs2)cc1,99.0*,-5.0
CCOc1ccccc1NS(=O)(=O)c1ccc2[nH]c3c(c2c1)CCCCC3,25.8,-1.2
O=C(NCCc1cccs1)C1Cc2ccccc2N2CCN(c3ccccc3)CC12 (stereo not drawn),94.7*,-3.5
SMILES,mHTT-CaM PPI inh,Pf apPOL inh
c1ccc(-c2nc(-c3ccncc3)n[nH]2)nc1,/,-10.3
COc1ccc(NC(=O)c2nn(-c3ccc(OC)cc3OC)c(=O)c3ccccc23)c(OC)c1,-4.0,7.7
CC(=O)c1cccc(NC(=O)CSc2nccnc2N2CCSCC2)c1,-8.4,-6.1
CC[C@@H]1C(c2cccc(Cl)c2)=NN(c2ccc(Br)cc2)[C@H]1C(=O)N1CCOC1=O,95.1*,5.7
CCOc1ccc(CNC(=O)c2ccc3c(c2)NC(=O)C2CCCCN32)cc1OC (stereo not drawn),13.6,2.7
O=C(CN1CCC2(CC1)N=C(c1cccc(F)c1)C(=O)N2)Nc1ccc(Cl)cc1,16.9,2.6
Cc1nc2c(C(=O)NCCC(C)C)cnn2c(C)c1Cc1ccccc1F,18.0,-12.2
COc1ccc(-c2cc(C(F)(F)F)n3nc(C(=O)NCc4ccccc4)cc3n2)cc1OC,-8.0,-0.8
COc1ccc(Br)cc1/C=C1/C(=O)N(c2ccccc2)N=C1C,7.0,-0.6
CC(C)CN1CCn2cc(C(=O)N3CCN(c4ccc(F)cc4)CC3)nc2C1,91.4*,-5.4
Cc1onc(-c2c(Cl)cccc2Cl)c1C(=O)On1c(-c2ccccc2)nc2ccccc2c1=O,/,-2.9
Cc1[nH]n(-c2ccccc2)c(=O)c1C=Nc1cccc(N)c1,24.0,-2.5
Cc1cccc(CC(=O)NCc2ccc(-n3cnc(C)c3)cc2)c1,21.7,2.4
O=[N+]([O-])c1ccc2nc(SCc3c[nH]c4ccccc34)sc2c1,58.5*,-8.9
Cc1ccc(N=C2C(=O)Nc3cc(Br)c(C)cc32)cc1,55.0*,-0.6
CC1CCCN(C(=O)c2cnn(-c3ccccc3)c2NC(=O)c2ccc(F)cc2)C1 (stereo not drawn),6.3,-2.3
COc1ccc(C)cc1S(=O)(=O)n1nnc2cc(Cl)ccc21,100.0*,4.4
CCCOc1ccc(/C=C2\C(=O)ON=C2C)cc1OC,78.0*,-5.6
Cc1cc(C)c2nc(C)cc(Nc3ccc(OCc4ccccc4)cc3)c2c1,89.8*,0.1
CCCC(=O)N1CCC(O)(c2ccccc2)C(N2CCCC2)C1 (stereo not drawn),5.9,-11.2
CCOc1cc(CN2CCN(Cc3ccccc3[N+](=O)[O-])CC2)ccc1OC,9.2,5.9
CCOc1ccc(N2CC(c3nnc(NC(=O)c4ccc(Cl)cc4)o3)CC2=O)cc1 (stereo not drawn),8.9,-2.3
Cc1ccc(S(=O)(=O)N2CCC(Oc3cccc(C(F)(F)F)c3)CC2)cc1,94.7*,-9.9
COc1ccc(/C=C2\C(=O)Nc3ccc(Br)cc32)cc1O,99.0*,-8.0
CCOc1ccc(N2C(=O)CC(N3CCN(c4ccc(F)cc4)CC3)C2=O)cc1 (stereo not drawn),-6.4,-3.2
SMILES,mHTT-CaM PPI inh,Pf apPOL inh
Cc1ccc(C(=O)N2CCC(CCNS(=O)(=O)c3ccccc3Cl)CC2)cc1,43.5,-6.3
O=C(c1ccc(F)cc1F)N1CCN(c2ccc(-c3cccnc3)nn2)CC1,3.8,-7.3
CCN1CCN(c2ncc3c(n2)CCN(Cc2ccc(Cl)c(F)c2)C3)CC1,62.6*,0.8
CCC(=O)N1CCCC1c1nc2cc(-c3cccc(F)c3)ccc2o1 (stereo not drawn),41.1,-3.6
Cc1ccc(C(=O)Nc2ccc3c(c2)Sc2ncccc2C(=O)N3C)cc1,9.5,-11.5
O=C(C1CCN(c2nnc(-c3ccccc3)o2)CC1)N1CCCCC1,-2.2,-6.6
CCCN(CCC)c1ncnc2c1cnn2-c1ccc(C)cc1C,2.0,-4.9
O=C1NC(=Nc2ccccc2Cl)S/C1=C/c1cc2c(cc1Br)OCO2,55.0*,-0.3
COc1cccc(CN2CCc3c(cc(C(=O)N(C)C)n3C)C2)c1,10.1,-3.2
O=CN1CCN(C2CC(=O)N(c3ccc(F)cc3)C2=O)CC1 (stereo not drawn),3.8,7.1
COc1cc(C=CC(=O)c2c(-c3ccccc3)c3cc(Cl)ccc3[nH]c2=O)cc(OC)c1OC,100.2*,1.4
Cc1ccc(-c2ncc(C(=O)N3CCCC3)c(N3CCCCC3)n2)cc1,22.1,-6.1
CCc1nc(-c2c(C)cc(C)nc2NC(=O)c2cc(C)cc(C)c2)no1,-3.5,-2.0
Cn1cc(S(=O)(=O)Nc2ccc(Cl)c(Cl)c2)cn1,-4.9,/
Cc1cccc(-c2nc(C3CCN(C(=O)COc4ccc(Cl)cc4)CC3)no2)c1,80.2*,-1.3
CCC(=O)NC(c1ccccc1)c1cc([N+](=O)[O-])c2cccnc2c1O (stereo not drawn),100.0*,0.7
CCOc1ccccc1CN1CCCC1c1cc(C(C)C)no1 (stereo not drawn),-17.4,-1.5
COc1ccc(CNc2ccccc2F)cc1OCc1ccccc1,-45.9,2.7
CC1=C(C(=O)OCC2CCCO2)C(c2ccc(C)o2)C2=C(CC(C)(C)CC2=O)N1 (stereo not drawn),10.7,/
Cc1cc(=O)n2[nH]c(C)c(-c3ccc(Cl)cc3)c2n1,-3.1,-6.6
CN(C)Cc1c(O)ccc2c1OC(=Cc1ccco1)C2=O,8.3,0.1
COc1cc(CN2CCN(c3ccc([N+](=O)[O-])cc3)CC2)cc(I)c1O,42.0,-6.7
